Records with an inconclusive call do not appear. Activity calls are given as the source filed them. The calls were made as follows: active = hit-call score of the fitted dose curve at least 0.9, where 1 is the maximum; inconclusive = response in the unintended direction; inactive = score below 0.9.
Tests used:
[1] = biological target: human Opioid Receptor Delta 1 (Opiate D1), OPRD1 (gene 4985) (UniProt P41143); assay: NVS_GPCR_hOpiate_D1: NovaScreen (NVS) G Protein-Coupled Receptor Assay for human Opioid Receptor Delta 1 (Opiate D1) (AID 2283280)
human Opioid Receptor Delta 1 (Opiate D1), OPRD1 (gene 4985), sequence (P41143 whole entry, looked up): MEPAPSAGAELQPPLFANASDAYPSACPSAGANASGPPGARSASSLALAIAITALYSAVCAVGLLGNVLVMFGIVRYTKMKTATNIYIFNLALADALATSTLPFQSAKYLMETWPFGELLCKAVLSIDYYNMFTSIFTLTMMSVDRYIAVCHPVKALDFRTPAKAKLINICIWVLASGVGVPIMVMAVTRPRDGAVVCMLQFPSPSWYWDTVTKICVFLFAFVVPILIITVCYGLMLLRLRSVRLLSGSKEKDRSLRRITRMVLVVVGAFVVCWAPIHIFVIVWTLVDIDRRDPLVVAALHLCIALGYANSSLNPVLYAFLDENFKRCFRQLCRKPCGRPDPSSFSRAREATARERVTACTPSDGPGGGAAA
In short: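 Membrane preparations from CHO cells bearing the human receptor were incubated 1 h with test chemical, and bound radioligand was counted after filtration. Actives from 25 uM duplicate screening were retested in concentration-response.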

[2] = biological target: human Thromboxane A2 Receptor (TXA2), TBXA2R (gene 6915) (UniProt P21731); assay: NVS_GPCR_hTXA2: NovaScreen (NVS) G Protein-Coupled Receptor Assay for human Thromboxane A2 Receptor (TXA2) (AID 2283282);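 also: actives reduce bound radioligand signal relative to DMSO baseline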
human Thromboxane A2 Receptor (TXA2), TBXA2R (gene 6915), sequence (P21731 whole entry, looked up): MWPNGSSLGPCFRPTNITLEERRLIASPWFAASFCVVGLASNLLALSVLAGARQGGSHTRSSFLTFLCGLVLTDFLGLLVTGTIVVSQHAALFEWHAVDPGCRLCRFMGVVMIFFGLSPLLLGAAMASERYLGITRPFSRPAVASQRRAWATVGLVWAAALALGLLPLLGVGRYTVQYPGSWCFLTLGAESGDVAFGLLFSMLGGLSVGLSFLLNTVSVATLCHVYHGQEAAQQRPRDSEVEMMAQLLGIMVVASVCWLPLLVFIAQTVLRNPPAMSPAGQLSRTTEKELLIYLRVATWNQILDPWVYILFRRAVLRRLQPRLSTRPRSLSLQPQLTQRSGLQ
In short: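 Human platelet membranes tested for radioligand displacement by filtration and scintillation counting 1 h post-dose. Screened in duplicate at 25 uM; activity fitted as signal loss relative to DMSO.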

[3] = biological target: human Purinergic Receptor P2Y, P2RY1 (gene 5028) (UniProt P47900); assay: NVS_GPCR_hPY2: NovaScreen (NVS) G Protein-Coupled Receptor Assay for human Purinergic Receptor P2Y (AID 2283281)
human Purinergic Receptor P2Y, P2RY1 (gene 5028), sequence (P47900 whole entry, looked up): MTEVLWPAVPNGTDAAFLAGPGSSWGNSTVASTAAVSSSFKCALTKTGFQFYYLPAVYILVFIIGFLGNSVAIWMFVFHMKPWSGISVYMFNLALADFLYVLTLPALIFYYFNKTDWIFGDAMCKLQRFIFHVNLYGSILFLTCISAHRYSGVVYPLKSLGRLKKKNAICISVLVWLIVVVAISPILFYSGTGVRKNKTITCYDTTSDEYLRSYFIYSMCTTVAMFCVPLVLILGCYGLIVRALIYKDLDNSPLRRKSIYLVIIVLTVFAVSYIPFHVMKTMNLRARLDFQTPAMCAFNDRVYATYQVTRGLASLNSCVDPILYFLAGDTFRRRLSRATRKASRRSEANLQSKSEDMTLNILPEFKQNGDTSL
In short: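 Filtration scintillation readout of radioligand displacement on U937 extract, measured 1 h post-dosing. Single 25 uM duplicate screen, then singleton concentration series to 50 uM for chemicals passing threshold; DMSO as baseline.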

[4] = biological target: human Orphanin, Opioid Related Nociceptin Receptor 1 (ORL1), OPRL1 (gene 4987) (UniProt P41146); assay: NVS_GPCR_hORL1: NovaScreen (NVS) G Protein-Coupled Receptor Assay for human Orphanin, Opioid Related Nociceptin Receptor 1 (ORL1) (AID 2283283)
human Orphanin, Opioid Related Nociceptin Receptor 1 (ORL1), OPRL1 (gene 4987), sequence (P41146 whole entry, looked up): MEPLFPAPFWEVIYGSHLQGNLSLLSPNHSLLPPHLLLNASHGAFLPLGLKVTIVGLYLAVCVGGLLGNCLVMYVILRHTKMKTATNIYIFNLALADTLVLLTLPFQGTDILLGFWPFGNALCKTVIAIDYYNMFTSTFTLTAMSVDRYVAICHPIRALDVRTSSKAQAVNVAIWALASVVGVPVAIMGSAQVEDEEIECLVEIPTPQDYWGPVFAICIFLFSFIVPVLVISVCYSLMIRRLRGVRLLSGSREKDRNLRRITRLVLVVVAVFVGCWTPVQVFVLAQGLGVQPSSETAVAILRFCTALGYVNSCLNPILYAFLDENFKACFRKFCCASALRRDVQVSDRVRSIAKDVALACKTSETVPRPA
In short: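 Cell-free binding using HEK293-derived receptor protein: radioligand displacement measured by filter scintillation 1 hour after dosing. Primary testing at 25 uM in duplicate, followed by singleton concentration series up to 50 uM; DMSO served as negative control.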

[5] = biological target: mouse Cholecystokinin, CCK1 Receptor (CCKA), Cckar (gene 12425) (UniProt O08786); assay: NVS_GPCR_mCCKAPeripheral: NovaScreen (NVS) G Protein-Coupled Receptor Assay for mouse Cholecystokinin, CCK1 Receptor (CCKA) (AID 2283285)
mouse Cholecystokinin, CCK1 Receptor (CCKA), Cckar (gene 12425), sequence (O08786 whole entry, looked up): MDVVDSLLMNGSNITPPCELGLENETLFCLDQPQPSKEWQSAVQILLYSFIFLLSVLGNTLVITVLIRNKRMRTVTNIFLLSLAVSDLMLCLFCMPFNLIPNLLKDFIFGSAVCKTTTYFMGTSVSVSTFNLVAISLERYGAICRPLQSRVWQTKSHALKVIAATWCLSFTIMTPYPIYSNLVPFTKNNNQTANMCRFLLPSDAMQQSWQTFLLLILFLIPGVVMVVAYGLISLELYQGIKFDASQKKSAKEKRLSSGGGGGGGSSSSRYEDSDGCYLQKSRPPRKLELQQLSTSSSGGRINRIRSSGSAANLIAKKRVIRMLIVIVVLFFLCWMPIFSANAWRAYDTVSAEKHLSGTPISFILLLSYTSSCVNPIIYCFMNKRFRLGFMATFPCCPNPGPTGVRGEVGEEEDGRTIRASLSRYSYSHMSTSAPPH
In short: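 Chemicals were first screened in duplicate at 25 uM, with those meeting threshold (e.g., 30% inhibition) retested in singleton concentration series to 50 uM maximum. Binding of radioligand to mouse pancreatic membranes was read after 2 h by filtration and scintillation counting.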

[6] = test system: rabbit Platelet Activating Factor Receptor (PAF), gene 100354046; assay: NVS_GPCR_rabPAF: NovaScreen (NVS) G Protein-Coupled Receptor Assay for rabbit Platelet Activating Factor Receptor (PAF) (AID 2283287)
In short: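 Rabbit platelet membrane preparation; radioligand displacement read by filter-based scintillation counting 1 h after dosing, loss of signal versus DMSO. Primary screen in duplicate at 25 uM, actives followed up in concentration series.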

[7] = test system: 5-hydroxytryptamine receptor 2C (pig); assay: NVS_GPCR_p5HT2C: NovaScreen (NVS) G Protein-Coupled Receptor Assay for pig Serotonin, 5-Hydroxytryptamine Receptor 2C (5HT2C) (AID 2283288)
Method: NVS_GPCR_p5HT2C is a biochemical, single-readout assay that uses extracted gene-proteins from Pig choroid plexus membranes in a tissue-based cell-free assay. Measurements were taken 1 hour after chemical dosing in a 48-well plate.NVS_GPCR_p5HT2C is one of one assay component(s) measured or calculated from the NVS_GPCR_p5HT2C assay. It is designed to make measurements of radioligand binding, a form of binding reporter, as detected with scintillation counting signals by Filter-based radiodetection technology.Data from the assay component NVS_GPCR_p5HT2C was analyzed into 1 assay endpoint. This assay endpoint, NVS_GPCR_p5HT2C, was analyzed in the positive analysis fitting direction relative to DMSO as the negative control and baseline of activity. Using a type of binding reporter, loss-of-signal activity can be used to understand changes in the binding as they relate to the gene HTR2C. Furthermore, this assay endpoint can be referred to as a primary readout, because the performed assay has only produced 1 assay endpoint. To generalize the intended target to other relatable targets, this assay endpoint is annotated to the gpcr intended target family, where the subfamily is rhodopsin-like receptor.
Binding assays used specific radioligands (tritiated, iodinated) with non-radioactive competitive displacement ligands in agonist or antagonist protocols (as indicated) and various reference compounds and inhibitors to titrate specific binding to receptors and transporters. Most enzyme assays (CYPs, kinases, phosphatases, proteases, HDACs) used recombinant protein and specific substrates (fluorescence mostly, some colorimetric and radioactive) and inhibitors, followed by a biochemical separation of substrate and product. All assays for the biochemical HTS were initially run in duplicate at a single concentration (10 uM for CYP450 assays and 25 uM for all others). […] Each assay was run with positive and negative controls, and concurrent controls on every plate. The follow-up (secondary) screen tested active chemical-pairs in concentration series, as well as a few additional assays not tested in the primary screen, some selected negative inactives, and several cases re-run in the concentration series for confirmatory purposes.

[8] = biological target: rat Adrenergic, Alpha 1, Non-selective Receptor (Adra1), Adra1a (gene 29412) (UniProt P43140); assay: NVS_GPCR_rAdra1_NonSelective: NovaScreen (NVS) G Protein-Coupled Receptor Assay for rat Adrenergic, Alpha 1, Non-selective Receptor (Adra1) (AID 2283289)
rat Adrenergic, Alpha 1, Non-selective Receptor (Adra1), Adra1a (gene 29412), sequence (P43140 whole entry, looked up): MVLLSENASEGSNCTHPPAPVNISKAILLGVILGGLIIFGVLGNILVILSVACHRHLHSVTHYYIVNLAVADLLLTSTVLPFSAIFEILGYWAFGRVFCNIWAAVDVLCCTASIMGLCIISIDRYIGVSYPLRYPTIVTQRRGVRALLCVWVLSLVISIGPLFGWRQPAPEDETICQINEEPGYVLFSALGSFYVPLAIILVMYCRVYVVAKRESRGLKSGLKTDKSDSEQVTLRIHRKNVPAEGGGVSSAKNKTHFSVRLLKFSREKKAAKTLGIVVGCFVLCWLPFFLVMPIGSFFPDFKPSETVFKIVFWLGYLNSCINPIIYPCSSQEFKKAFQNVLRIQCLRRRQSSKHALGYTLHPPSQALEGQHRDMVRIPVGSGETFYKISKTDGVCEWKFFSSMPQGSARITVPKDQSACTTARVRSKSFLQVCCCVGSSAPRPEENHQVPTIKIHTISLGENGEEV
In short: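 Chemicals first screened in duplicate at 25 uM, then actives tested in concentration series up to 50 uM. Binding measured as displacement of radioligand from rat forebrain membrane receptors, 1 h, filtration with scintillation readout; DMSO baseline.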

[9] = biological target: rat Serotonin, 5-Hydroxytryptamine Receptor 1 (5HT1), Non-Selective Binding, Htr1a (gene 24473) (UniProt P19327); assay: NVS_GPCR_r5HT1_NonSelective: NovaScreen (NVS) G Protein-Coupled Receptor Assay for rat Serotonin, 5-Hydroxytryptamine Receptor 1 (5HT1), Non-Selective Binding (AID 2283286)
rat Serotonin, 5-Hydroxytryptamine Receptor 1 (5HT1), Non-Selective Binding, Htr1a (gene 24473), sequence (P19327 whole entry, looked up): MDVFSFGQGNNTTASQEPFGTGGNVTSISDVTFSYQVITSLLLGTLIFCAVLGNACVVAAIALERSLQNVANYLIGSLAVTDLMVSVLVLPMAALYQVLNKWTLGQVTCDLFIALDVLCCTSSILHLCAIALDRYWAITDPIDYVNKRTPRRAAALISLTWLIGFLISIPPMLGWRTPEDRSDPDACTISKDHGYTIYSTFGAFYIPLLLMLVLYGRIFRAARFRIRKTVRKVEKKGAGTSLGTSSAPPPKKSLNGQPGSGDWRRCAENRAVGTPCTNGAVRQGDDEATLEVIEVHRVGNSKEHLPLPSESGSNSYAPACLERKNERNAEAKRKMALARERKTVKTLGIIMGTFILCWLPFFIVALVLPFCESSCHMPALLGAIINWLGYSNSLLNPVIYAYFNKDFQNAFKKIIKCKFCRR
In short: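 Binding of a radioligand to rat cortex membranes is read by filtration and scintillation counting after 1 h. Compounds were screened at 25 uM in duplicate. Actives were then titrated to a top of 50 uM. DMSO is the baseline.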

[10] = biological target: human Vasopressin 1A Receptor (V1A), AVPR1A (gene 552) (UniProt P37288); assay: NVS_GPCR_hV1A: NovaScreen (NVS) G Protein-Coupled Receptor Assay for human Vasopressin 1A Receptor (V1A) (AID 2283284)
human Vasopressin 1A Receptor (V1A), AVPR1A (gene 552), sequence (P37288 whole entry, looked up): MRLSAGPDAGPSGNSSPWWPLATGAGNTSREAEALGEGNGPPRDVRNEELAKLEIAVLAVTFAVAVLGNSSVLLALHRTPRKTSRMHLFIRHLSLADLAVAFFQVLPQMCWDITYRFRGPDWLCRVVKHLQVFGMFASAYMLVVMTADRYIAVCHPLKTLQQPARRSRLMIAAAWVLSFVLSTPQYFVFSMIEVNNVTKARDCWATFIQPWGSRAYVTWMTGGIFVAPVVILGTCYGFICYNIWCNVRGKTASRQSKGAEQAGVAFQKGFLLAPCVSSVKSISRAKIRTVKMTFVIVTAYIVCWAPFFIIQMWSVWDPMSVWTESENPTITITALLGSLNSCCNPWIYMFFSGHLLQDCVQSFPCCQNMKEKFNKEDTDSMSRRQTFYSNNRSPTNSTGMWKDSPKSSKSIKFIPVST
In short: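 Single-concentration duplicate screen at 25 uM, with concentration-response follow-up (top 50 uM) for actives. The assay measured displacement of a radioligand from human platelet-derived receptor after 1.5 h, detected by filtration and scintillation counting.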

Cc1oc(-c2ccccc2)nc1CCOc1ccc(C[C@H](Nc2ccccc2C(=O)c2ccccc2)C(=O)O)cc1
AC50 [1]: 12.8 µM (active) | AC50 [2]: 3.52 µM (active)

Nc1cccc2c(N)cccc12
outcome [2]: inactive

C#C[C@]1(O)CC[C@H]2[C@@H]3CCC4=CC(=O)CC[C@@H]4[C@H]3CC[C@@]21C
outcome [3]: inactive

CCC(=C(c1ccc(O)cc1)c1ccc(OCCN(C)C)cc1)c1ccccc1
outcome [4]: inactive | AC50 [5]: 0.808 µM (active) | AC50 [6]: 4.17 µM (active)

Oc1cc2ccccc2c2ccccc12
AC50 [7]: 0.848 µM (active)

CCCCC(CC)COC(=O)CCCCC(=O)OCc1ccccc1 (stereo not drawn)
AC50 [2]: 12.7 µM (active)

CC(=O)NC1(c2cccc(F)c2)CCN(CC[C@@]2(c3ccc(Cl)c(Cl)c3)CN(c3ccccc3)C(=O)CO2)CC1
outcome [1]: inactive | AC50 [7]: 3.53 µM (active) | AC50 [8]: 11.8 µM (active)

CCN(CC)CCNc1ccc(CNC=O)c2sc3ccc(OC)cc3c(=O)c12
outcome [1]: inactive | AC50 [7]: 13.5 µM (active) | AC50 [8]: 20.1 µM (active)

ClC1=C(Cl)C(Cl)(Cl)C(Cl)=C1Cl
outcome [5]: inactive

O=[N+]([O-])c1ccc(O)cc1
outcome [7]: inactive

O=C(O)Cc1cc(I)c(Oc2cc(I)c(O)c(I)c2)c(I)c1
outcome [5]: inactive | outcome [8]: inactive

C=C(C)C(=O)OCCC(F)(F)C(F)(F)C(F)(F)C(F)(F)C(F)(F)C(F)(F)F
outcome [2]: inactive | outcome [9]: inactive

CC1=C(/C=C/C(C)=C/C=C/C(C)=C/C(=O)O)C(C)(C)CCC1
AC50 [9]: 4.36 µM (active)

Cc1cc(CCN2CCN(c3nsc4ccccc34)CC2)cc2c1NC(=O)CC2(C)C
AC50 [7]: 0.00247 µM (active)

CCCCC(CC)COC(=O)CCCCC(=O)OCC(CC)CCCC (stereo not drawn)
AC50 [2]: 13.8 µM (active)

CC[C@H](C)[C@@H](C(=O)O)n1sc2ccccc2c1=O
outcome [1]: inactive | outcome [2]: inactive

NC(=O)N(O)[C@@H]1C=C[C@H](Oc2cccc(Oc3ccc(F)cc3)c2)C1
outcome [8]: inactive

CCCOC(=O)c1ccc(O)cc1
outcome [7]: inactive

N#C[C@@H]1CC(F)(F)CN1C(=O)CNC1CC2CCC(C1)N2c1ncccn1 (stereo partly drawn)
outcome [10]: inactive

CC[C@H](c1ccc(O)cc1)[C@@H](CC)c1ccc(O)cc1
AC50 [1]: 8.04 µM (active)

CN1CCN(c2ccccc2/C=C2\SCCN(c3ccc(Cl)c(Cl)c3)C2=O)CC1
AC50 [9]: 0.626 µM (active) | AC50 [7]: 0.748 µM (active)

NC(=O)N1C(=O)C(C(=O)c2cc(Cl)cs2)c2cc(F)c(Cl)cc21 (stereo not drawn)
outcome [1]: inactive | outcome [3]: inactive | AC50 [2]: 0.961 µM (active) | outcome [5]: inactive | outcome [7]: inactive

CCCOc1sc(C(=O)N2CCC(c3cc(CN)ccc3F)CC2)c(C)c1Br
AC50 [1]: 9.25 µM (active) | outcome [2]: inactive | AC50 [4]: 24 µM (active) | outcome [10]: inactive | AC50 [5]: 27.1 µM (active) | AC50 [9]: 5.18 µM (active) | AC50 [6]: 23.2 µM (active) | AC50 [7]: 16.6 µM (active) | AC50 [8]: 20.6 µM (active)

CCCCCCCCCCCCc1ccccc1S(=O)(=O)O
AC50 [1]: 7.58 µM (active) | AC50 [3]: 12.3 µM (active) | AC50 [2]: 12.1 µM (active) | AC50 [8]: 38.7 µM (active)

CCCCCCCCC(=O)O
AC50 [10]: 5.76 µM (active) | outcome [8]: inactive

CCc1nn(C2CCCCC2)c2cc(C3(C#N)CCC(C(=O)O)CC3)ccc12 (stereo not drawn)
outcome [1]: inactive

Source: PubChem BioAssay (EPA / NIEHS)
